Hit rate of the full screen: of about 330,000 compounds, about 1,900 (0.58%) were called active. Roughly 4% stayed inconclusive and do not appear here. A selection follows. Measured potencies and affinities stand elsewhere. Values without a mark were called inactive. No stated cut-off is given here; in the data, inconclusive means inhibition above about 70% without an active follow-up result; inactive means below that.
Assay: M. tuberculosis growth inhibition, HTS (AID 449762);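 further: bacterial growth assessed after seven days of incubation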
Conditions: M. tuberculosis H37Rv growth inhibition, 7H9 media; at 25 µM; active compounds read high

| Compound | inhibition [%] |
| --- | --- |
| NC(=O)NCCC1=CCCCC1 | 7.39 |
| O=C(NCCC1=CCCCC1)NC1CCCCC1 | 7.21 |
| O=C1N[C@@H](Cc2c[nH]c3ccccc23)COC(=O)[C@@H](Cc2ccc(F)cc2)C/C=C\C[C@H]1CC(=O)N(CCO)Cc1ccccc1 | 4.64 |
| COc1ccc(C(CNC(=O)c2ccc(Br)o2)N2CCN(C)CC2)cc1 (stereo unspecified) | 2.14 |
| CC(OC(=O)COc1ccccc1Cc1ccccc1)C(=O)N(C)c1ccccc1 (stereo unspecified) | -4.05 |
| CC(=O)Nc1ccc(NC(=O)C(C)OC(=O)COc2ccc(Nc3ccccc3)cc2)cc1 (stereo unspecified) | 40.1 |
| CN(CC(=O)Nc1ccc(Cl)cc1)C(=O)C1=COCCO1 | -13.8 |
| Cc1ccc(NS(=O)(=O)c2c(C)[nH]c(C)c2C(=O)N2CCCC2)cc1 | 2.46 |
| Oc1ccccc1N=N/C(=N/Nc1ccccc1O)c1ccccc1 | 10.4 |
| N#C/C(=N/Nc1ccccc1[N+](=O)[O-])C(N)=S | -5.6 |
| COc1ccc(-c2nc(CN3CCCCC3c3cccnc3)c(C)o2)c(F)c1 (stereo unspecified) | 3.24 |
| c1ccc(Oc2cccc(OCCCCN3CCCC3)c2)cc1 | 1.38 |
| CN1CCN(C(=O)c2cnn3c2NC(c2ccccc2)CC3C(F)(F)F)CC1 (stereo unspecified) | -19.6 |
| CCN(CC)CCCN(Cc1cc2cc3c(cc2[nH]c1=O)OCO3)C(=S)Nc1ccccc1OC | -4.51 |
| CCc1ccc(Nc2n[n+](-c3ccccc3)c(-c3ccc(C(=O)O)cc3)s2)cc1 | 4.87 |
| C[n+]1nc(Nc2ccccc2)sc1-c1ccc(O)cc1 | 4.57 |
| O=C(NCc1cccs1)c1cc(S(=O)(=O)N2CCOCC2)ccc1N1CCCC1 | 5.48 |
| Cc1ccccc1CN1CCN(c2ccc(S(=O)(=O)N3CCCC3)cn2)CC1 | -6.22 |
| COC(=O)C1C(=O)C2=C(CC1C)NC(C)=C(C(=O)OC(C)C)C2c1ccc(C)o1 (stereo unspecified) | 2.94 |
| COc1cc(OC)cc(-n2nnnc2SCC(=O)N2CCCC2)c1 | -5.03 |
| COc1ccc(-n2nnnc2S(=O)(=O)Cc2ccc(C(=O)O)cc2)cc1 | -3.99 |
| CCCCn1c(C)c(C(=O)O)c2cc(OC)c3ccccc3c21 | 17.8 |
| COc1cc(C(=O)NCCc2cn3ccc(C)cc3n2)cc(OC)c1OC | -5.75 |

| Compound | inhibition [%] |
| --- | --- |
| CN=c1scc(-c2cccs2)n1/N=C/c1ccccc1O | -8.02 |
| CN=c1scc(-c2ccccc2F)n1/N=C/c1ccc[nH]1 | 67.8 |
| C[C@H](CO)N1C[C@H](C)[C@@H](CN(C)Cc2ccc(C(=O)O)cc2)Oc2c(NS(=O)(=O)c3ccc(F)cc3)cccc2C1=O | -2.1 |
| O=C(NCc1nnc(SCC(=O)N2CCOCC2)o1)c1c(F)cccc1Cl | -6.01 |
| COc1cccc(OCC(=O)N(C)Cc2nc(-c3cccc(C)c3)no2)c1 | 1.4 |
| COc1ccc(O)c(C(=O)c2cnn(C(=O)c3cccc(S(=O)(=O)N4CCOCC4)c3)c2)c1 | -2.2 |
| CCN(CC(=O)NCc1cccs1)C(=O)c1ccc(-c2ccc(F)cc2)o1 | -1.53 |
| CCN(CC(=O)NCc1cccs1)C(=O)c1ccc(C)o1 | 2.46 |
| CCOc1ccc(S(=O)(=O)N2CCN(C(=O)CN3C(=O)NC4(CCCC4)C3=O)CC2)cc1 | -3.03 |
| Cc1ccc(OCc2cc(C(=O)Nc3ccccc3)oc2C)cc1 | 0.92 |
| Cc1oc(C(=O)Nc2ccc(C(=O)O)cc2)cc1COc1ccccc1 | -2.76 |
| COc1ccc(CCNC(=O)c2cc(C(C)C)on2)cc1OC | -0.84 |
| Cc1cccc2c1NC(=O)/C2=C\C(=O)c1cccs1 | -9.89 |
| CCc1ccc2c(c1)C(O)(CC(=O)c1cccs1)C(=O)N2 (stereo unspecified) | 10.1 |
| N#Cc1c(-c2ccccc2)c(-c2ccccc2)nn(CC(=O)NNC(=O)Nc2ccc(Cl)cc2)c1=O | 3.84 |
| N#Cc1c(-c2ccccc2)c(-c2ccccc2)nn(CC(=O)NNC(=O)Nc2ccccc2)c1=O | -9.35 |
| COc1ccc(NC(=O)C23CC4CC(CC(Cl)(C4)C2)C3)cc1S(=O)(=O)N1CCOCC1 | 1.2 |
| COC(=O)Cc1ccc(NC(=O)c2ccc3c(c2)C(=O)N(Cc2ccco2)C3=O)cc1 | -5.45 |
| CCOC(=O)c1c(NC(=O)CC2SC(N)=NC2=O)sc(C)c1C (stereo unspecified) | 0.41 |
| O=S(=O)(NCCN1CCCC1)c1ccc(Br)cc1 | 0.37 |
| CN1CCN(Cc2nc3ccccc3c(=O)n2Cc2nc(-c3ccc([N+](=O)[O-])cc3)cs2)CC1 | 3.59 |
| CCOc1ccc(-c2csc(Cn3c(CN4CCN(C)CC4)nc4ccccc4c3=O)n2)cc1 | 8.95 |
| CCCCN(C(=O)c1ccc(C#N)cc1)c1c(N)n(CCC)c(=O)[nH]c1=O | -1.21 |

| Compound | inhibition [%] |
| --- | --- |
| O=C(CN1CCCCC1)NC(=O)NC1CCCCC1 | -4.76 |
| COc1cc(O)cc2occ(-c3ccc(O)cc3)c(=O)c12 | -14.1 |
| Cc1nnc(SCC(=O)NC2CCCCC2)n1N | 3.31 |
| C=CCn1c(N)cc(=O)nc1SC(C)C(=O)Nc1ccc(C(=O)OCC)cc1 (stereo unspecified) | 6.39 |
| Cc1ccc(NC(=O)C(C)Sc2nc(-c3ccccc3)cc(=O)[nH]2)cc1 (stereo unspecified) | 14 |
| CCc1ccccc1NC(=O)C1CCCN(c2nn3c(=O)cc(C)nc3s2)C1 (stereo unspecified) | -6.18 |
| O=C(COC(=O)c1cc(S(=O)(=O)N2CCOCC2)ccc1F)c1ccccc1 | 0.68 |
| O=C(Nc1cccc(NC(=O)c2cc([N+](=O)[O-])ccc2Cl)n1)c1cc([N+](=O)[O-])ccc1Cl | 10.1 |
| CCc1cccc(NC(=O)C2CCN(c3ncnc4sc(C)c(C)c34)CC2)c1 | 22.6 |
| Cc1sc2ncnc(N3CCC(C(=O)Nc4ccc(C#N)cc4)CC3)c2c1C | 7.85 |
| COc1cc(-c2noc(C)c2C(=O)NCc2ccc(C)o2)cc(OC)c1OC | 3.84 |
| CC(=O)c1c(C)[nH]c(C(=O)OCC(=O)NCc2cccs2)c1C | 7.06 |
| CC(C)Nc1nc(NC(C)C)nc(N(C)C#N)n1 | 0.57 |
| CC(C)Nc1nc(NC(C)C)nc(N(C)C(N)=O)n1 | 1.68 |
| C=CC[C@H](CC(=O)OC(C)(C)C)C(=O)OC[C@H]1CCCN1C(=O)[C@@H](CC=C)CC(=O)N(CCO)Cc1ccccc1 | -3.24 |
| C[C@H](NC(=O)c1[nH]cnc1C(=O)Nc1cccc(Cl)c1)c1ccccc1 | 48.7 |
| C[C@@H](NC(=O)c1[nH]cnc1C(=O)Nc1cccc(Cl)c1)c1ccccc1 | 56.8 |
| O=C(CN(Cc1ccccc1)C(=O)CNS(=O)(=O)c1ccc(F)cc1)NCC1CCCO1 (stereo unspecified) | -5.05 |
| Cc1nn(-c2ccccc2)c(Cl)c1/C=N/NC(N)=O | -5.57 |
| Cc1nn(C)c(C)c1/C=C/C(=O)c1ccccc1 | 7.75 |
| O=C(c1cccc(C(F)(F)F)c1)c1c[nH]c(C(=O)NCCCN2CCOCC2)c1 | 2.14 |
| O=C(Nc1ccc2[nH]ncc2c1)c1ccccc1Cl | -3.21 |
| Cc1cc(S(=O)(=O)Nc2ccc3cn[nH]c3c2)c(C)cc1Cl | -3.66 |

| Compound | inhibition [%] |
| --- | --- |
| O=Cc1cc(Br)c(OC(=O)N2CCOCC2)c(Br)c1 | 5.26 |
| Cc1ccc(-c2nn(-c3ccccc3)cc2CO)cc1 | 4.76 |
| OCc1cn(-c2ccccc2)nc1-c1ccc(-c2nn(-c3ccccc3)cc2CO)cc1 | 0.63 |
| CC(C)[C@]1(c2ccc(Cl)cc2)ON(c2ccccc2C(F)(F)F)C1=O | 1.98 |
| O=C(CCc1nc2ccccc2c(=O)[nH]1)Nc1nnc(SCc2ccc(Cl)cc2)s1 | -0.53 |
| Cn1ccnc1SCC(=O)NCC(=O)Nc1ccc(F)c(F)c1F | 1.26 |
| c1ccc(CN2CCC(Nc3nc(-c4cccnc4)nc4ccccc34)CC2)cc1 | 10.5 |
| c1ccc(-c2nc(NC3CCCC3)c3ccccc3n2)cc1 | 11.8 |
| O=C(Nc1ccc(Cl)c(Cl)c1)c1ccc(Cl)c(Cl)c1 | 1.7 |
| O=C(Nc1ccncc1)c1ccc(Cl)c(Cl)c1 | 4.84 |
| CC(=O)Nc1ccc2nc3ccccc3nc2c1 | -9.66 |
| O=C(Nc1ccc2nc3ccccc3nc2c1)c1ccccc1 | -0.69 |
| COc1ccc(C)cc1NC(=O)CN1CCCC1c1ccc2c(c1)OCCCO2 (stereo unspecified) | 5.61 |
| COc1ccc(NC(=O)CCCCCN2C(=O)c3ccccc3C2=O)c(OC)c1 | -6.73 |
| C/C(=N\Nc1ccccc1Cl)c1ccc(-n2ccnc2)cc1 | 58.6 |
| C/C(=N\Nc1cccc(Cl)c1)c1ccc(-n2ccnc2)cc1 | 0.99 |
| COc1cccc(-c2cc(C(F)(F)F)c(C#N)c(=O)[nH]2)c1 | -9.57 |
| Cc1csc(=Nc2ccccc2)n1Cc1ccco1 | 11.3 |
| Cn1nnnc1SCC(=O)Nc1nc2c(s1)CCCC2 | 2.88 |
| N#Cc1c(NC(=O)CSc2nnnn2C2CCCCC2)sc2c1CCCC2 | -13.1 |
| Cc1ccc(N(CC(=O)NCc2ccco2)C(=O)CCC(=O)Nc2nccs2)c(C)c1 | 1.4 |
| Cc1cc(N2CCC(C(=O)N3CCN(c4cccc(C)c4C)CC3)CC2)n2ncnc2n1 | -0.67 |

From PubChem BioAssay AID449762 (Southern Research Specialized Biocontainment Screening …, 2010)
